High-throughput results as filed in PubChem.
mHTT CaM bind = disrupts binding of mutant huntingtin to calmodulin. P42858. AlphaScreen His-mHTT/GST-CaM binding, luminescence. inhibition, % at 15 µM. 190,000 compounds, 3.6% hits. AID 1671202;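 note: 0% = both proteins with DMSO and 100% = one protein alone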
Pf apPOL block = Pf-apPOL DNA polymerase inhibition | Recombinant Pf-apPOL, molecular beacon fluorescence, 1.5 h | inhibition, % at 10 µM | 210,000 compounds, 0.25% hits | AID 1794808
Starred values were filed as active, the others as inactive; / = not tested or not shown; ! = repeats disagree. A selection: hits, their analogues and other compounds. The true share with any hit is near 3.6%. Cut-off read from the data, not from the text of the source: active = inhibition above about 50%; inactive = the rest.

SMILES	mHTT CaM bind	Pf apPOL block
CN(c1cc2c(c3c1ccn3C)C1CCC2O1)C1CCCCC1 (stereo not drawn)	58.9*	-0.7
O=C(CSc1nc(-c2ccccc2)cc(-c2ccccc2)n1)N=C1NC(=O)CS1	61.0*	8.0
Cc1cccc(CNC(=O)c2nn(C)c3c2CN(C(=O)C(C)C)CC3)c1	41.0	66.9*
Cc1[nH]c2ccccc2c1SCCNC(=O)C(C)(C)Oc1ccc(Cl)cc1	98.0*	1.2
CN1CCCn2nc(C3CCN(C(=O)CC(C)(C)C)CC3)cc2C1=O	-4.3	0.1
O=C(NCCc1c[nH]c2ccccc12)C(c1ccccc1)n1cccc1 (stereo not drawn)	95.9*	2.5
Cn1nc(-c2cccs2)cc1C(=O)NCCn1nc(-c2ccco2)ccc1=O	-2.0	-3.2
O=C1OC(c2cccs2)=N/C1=C/c1ccccc1F	3.0	0.4
CCC(Sc1nc2ccccc2c2nc3ccccc3n12)C(=O)NCc1cccnc1 (stereo not drawn)	3.0	1.0
CCCCNC(=O)O[C@H]1CCC12CCC(c1ccccc1)CC2 (stereo partly drawn)	-89.1	-7.1
COc1ccc(CNCc2ccc(C)cc2C)c(OC)c1	-2.5	-1.7
COc1ccc(-c2ccccc2)cc1NCc1cccs1	55.0*	1.1
CN(C)C(=O)C1=C(c2ccccc2)OCCS1	3.7	-3.1
Cc1cccc(N2C(=O)NC(=O)/C(=C\c3cn(CC(=O)N4CCOCC4)c4ccccc34)C2=O)c1	-2.0	-5.0
O=C(Nc1cccc(Cl)c1)c1nn2c(c1Cl)NC(c1cccs1)CC2C(F)(F)F (stereo not drawn)	17.0	-4.1
Cc1ccc(NC(=O)Cn2nc3c(cc2=O)CCCC3)c(C)c1	4.0	-2.1
O=C(NCc1ccc(Cl)cc1)c1nc(-c2ccncc2)cs1	65.9*	-2.0
COCCN1C(=O)c2ccccc2C(C(=O)O)C1c1cn(C)c2ccccc12 (stereo not drawn)	1.0	3.9
CCOC(=O)CCC(=O)Nc1nnc(-c2csc(C)n2)o1	61.4*	2.5
CNc1ccc(C(=O)Nc2nc(C(C)(C)C)cs2)cc1[N+](=O)[O-]	6.7	-10.7
FC(F)(F)c1cccc(N2COc3ccc(Cl)cc3C2)c1	49.0	-2.2
Cc1ccc(Nc2nc(-c3ccccc3)cs2)cc1C	72.9*	-7.5
Cc1ccnc(NS(=O)(=O)c2ccc(NC(=O)c3ccc(-n4ccnc4)nn3)cc2)n1	-12.1	4.6
Fc1ccc(CN2CCc3nc(Nc4ccc5c(c4)OCO5)ncc3C2)c(F)c1	12.2	-1.3
Cc1ccc(C2=NN3C(C2)c2ccccc2OC32CCCCC2)o1 (stereo not drawn)	53.0*	-5.9
SMILES	mHTT CaM bind	Pf apPOL block
CCOc1ccccc1CNC(=O)c1cnn2c3c(cnc12)CCCC3	23.9	2.5
CCCCCCCCCn1c[n+](CCCCCCCCC)c2cc(C)c(C)cc21	100.2*	/
O=C1NC(=O)/C(=C/c2cc(Br)cc(Cl)c2O)S1	60.0*	-2.3
O=C1Nc2ccc(Br)cc2/C1=C/c1ccc(OC2CCCC2)cc1	46.0	-11.8
Cc1cccc(N2CCN(C(=O)c3cccc([N+](=O)[O-])c3C)CC2)c1C	-1.1	-4.2
Cc1ncc(CO)c2cc(C(=O)Nc3cccc(F)c3)c(=N)oc12	13.0	1.9
COc1ccc(C2CC(=O)c3c(O)cc(O)cc3O2)cc1O (stereo not drawn)	/	-0.2
CCCCC[C@H](C)N1C[C@H](COCc2ccccc2)Oc2cc(N3CCC[C@H]3C(N)=O)ccc2S1(=O)=O	41.7	-17.8
O=C(CC(c1ccccc1)c1ccccc1)N1CCN(c2cccc(Cl)c2)CC1	84.5*	-3.3
CCC1CCCCN1CCCNC(=O)CC(C(=O)N1CCc2ccccc21)n1ccnc1 (stereo not drawn)	22.0	-11.6
CCC(=O)N1CCc2cc(N3CC(C(=O)Nc4cccc(Cl)c4C)CC3=O)ccc21 (stereo not drawn)	-1.2	-1.8
CCCCOc1ccc(-c2nc(C=Nc3cccc(C(F)(F)F)c3)c(O)o2)cc1	11.0	-4.5
CCOC(=O)CNC(=O)N1CCCC1c1cc(C(C)C)no1 (stereo not drawn)	-9.1	1.5
COc1ccc(C2C3=C(CCCC3=O)Nc3nc(-c4ccc(N(C)C)cc4)nn32)cc1OC (stereo not drawn)	80.3*	1.6
Cc1cccc(NC(=O)CSc2cc(N3CCCC(C)C3)ncn2)c1 (stereo not drawn)	-20.0	1.5
O=C(c1ccc2nc(N3C(=O)CCC3=O)sc2c1)N(CCO)c1ccccc1	10.5	-3.6
COc1ccc(CN([C@H](C)CO)S(=O)(=O)N(Cc2ccccc2)[C@H](CO)C(C)C)cc1	16.3	2.0
CCC(=O)N1CCc2sc(S(=O)(=O)Nc3ccccc3OC)cc2C1	8.6	-3.1
Cc1ccc(-c2nc3sccn3c2NC(=O)c2ccc(Cl)cc2)cc1	58.0*	-4.5
O=C(c1ccc(F)cc1)N1CCCC2(CC(c3ccccc3)=CO2)C1 (stereo not drawn)	99.0*	-5.9
